# Screen size: about 48,000 compounds; about 13,000 (27%) showed an effect of 50% or more. The list shows a part of the results.
# Test system: Wolbachia pipientis
# Experiment: Anti-Wolbachia Cell-Based Screen
# Assay type: functional
# Design: scale not given: in the data most compounds retested in dose-response had high values
# Details: 5 µM
row,Structure (SMILES),Percent Effect [%]
1,CC[C@H]1CN2CC[C@H]1C[C@@H]2CNC(=O)Nc1cccc(C#N)c1,1.181
2,Cc1noc(C)c1CN1C[C@@H]2CN(C(=O)c3cnccn3)C[C@@H]2C1.O=C(O)C(F)(F)F,12.22
3,CC1COC2(CCN(C(=O)c3ncoc3C(C)C)CC2)O1 (configuration not stated),0.05226
4,COCCN1CCO[C@H]2[C@H](OCc3cccc(C)n3)CC[C@@H]21,8.918
5,Cc1ccc2c(n1)N(CC1CC1)CCN(Cc1ccco1)C2.O=C(O)C(F)(F)F.O=C(O)C(F)(F)F,13.96
6,COc1cccc(C2SCC(=O)Nc3ccsc32)c1 (configuration not stated),-17.04
7,Cc1nc(CN2CCO[C@@H]3CC(COc4ccccn4)C[C@H]32)cs1.O=C(O)C(F)(F)F.O=C(O)C(F)(F)F (some centres not stated),94.34
8,Oc1cccc(CN2C[C@H]3CC[C@@H]2CN(Cc2cccnc2)C3)c1,8.491
9,O=C(NC[C@H]1C[C@@H]2CCN1C[C@@H]2CN1CCCCC1)Nc1ccccc1,-4.847
10,COCc1cncc2c1CCN(Cc1cnn(C)c1)C2.O=C(O)C(F)(F)F.O=C(O)C(F)(F)F,0.729
11,O=C(O)C(F)(F)F.c1cnc(N2C[C@H]3CCN(Cc4ccncc4)C[C@H]3C2)nc1,87.9
12,Cc1cc(C(=O)N2CCC3(CCN3Cc3ccc(F)cc3)C2)no1.O=C(O)C(F)(F)F (configuration not stated),-18.68
13,Cc1ncsc1CN1C[C@@H]2CN(Cc3cccnc3)CCO[C@@H]2C1,-8.283
14,O=C(Cc1ccsc1)N1CCN(CCOc2ccccc2)CC1,-6.082
15,CN(C)Cc1cncc2c1CCN(C1CCOCC1)C2.Cl.Cl.Cl,89.69
16,CC(C)NC(=O)C1CCC2(CCNCC2)C1 (configuration not stated),-35.43
17,OCCCN(CCc1cccc(F)c1)C1CC1,110
18,Cc1cc(N(C)C)nc(N2CCCC2c2cccnc2)n1 (configuration not stated),6.252
19,COCCN(CCOC)C(=O)c1cn(C(C)(C)C)c2ncccc12,135.3

row,Structure (SMILES),Percent Effect [%]
1,Cc1ccc(F)cc1CC(=O)N(CCN1CCOCC1)Cc1ccco1,-4.12
2,Cc1ccc(CN2CCO[C@H]3[C@H](OCc4cccnc4)CC[C@@H]32)o1.O=C(O)C(F)(F)F.O=C(O)C(F)(F)F,105.6
3,COCCN1CCCC12CCN(c1ncccn1)CC2.O=C(O)C(F)(F)F,-7.716
4,COc1ccc(F)cc1C(=O)C1CCCN(Cc2cnc(C)s2)C1 (configuration not stated),-11.09
5,Cc1cc(C)c(CNCC(O)c2ccc(F)c(F)c2)c(C)c1.Cl (configuration not stated),6.678
6,CNC(=O)[C@H]1C[C@@H]2CN(Cc3cccnc3OC)C[C@@H]2N1C(C)C.O=C(O)C(F)(F)F.O=C(O)C(F)(F)F.O=C(O)C(F)(F)F,5.567
7,O=C(C1CCOCC1)N1C[C@H]2CC[C@@H]1CN(Cc1ccncc1)C2,9.375
8,Cl.Cl.Cn1cc(C(=O)NCc2cncc3c2CCNC3)cn1,102.3
9,COc1cccc(C2SCC(=O)Nc3ccsc32)c1OC (configuration not stated),-5.826
10,CN(Cc1ccccc1)c1ncccc1CNC1CN2CCC1CC2 (configuration not stated),-8.195
11,Cc1ccccc1C1(CN)CCOCC1,1.37
12,Cc1ccsc1CN1C[C@@H]2CN(Cc3cccnc3)CCO[C@@H]2C1.O=C(O)C(F)(F)F.O=C(O)C(F)(F)F.O=C(O)C(F)(F)F,13.17
13,CN(C)c1cc(C2CCCNC2)ccn1.Cl.Cl (configuration not stated),113.5
14,O[C@@]1(CNCCCOc2cccnc2)CCCN2CCCC[C@@H]21,-22.25
15,c1csc(CN2CC[C@H]3C[C@H](c4ccncn4)O[C@@H]3C2)c1,13.32
16,Cc1cc(CN2CC[C@@H]3O[C@@H](c4nnc(C)o4)C[C@H]3C2)no1,110.6
17,COCCN1CCCC12CCN(Cc1cccnc1OC)CC2.O=C(O)C(F)(F)F.O=C(O)C(F)(F)F,-1.646
18,Cl.O=C(Nc1ccccc1)C1=NOC2(CCNCC2)C1,-4.719
19,CO[C@@H]1CCN(S(=O)(=O)N(C)C)[C@@H]2CN(Cc3ccncc3)C[C@@H]21.O=C(O)C(F)(F)F.O=C(O)C(F)(F)F,7.733

row,Structure (SMILES),Percent Effect [%]
1,Cc1ccc(S(=O)(=O)N2C[C@@H]3CCN[C@@H]3C2)cc1,-12.06
2,CC(=O)N1CC[C@H]2N(C)CC[C@@]2(C(=O)Nc2cccnc2)CC1,115.3
3,Cc1ncc2c(n1)CCCC2NC(=O)c1cnn(Cc2ccccc2)c1 (configuration not stated),108
4,O=C(C1CCCC1)N1CCC2(CC1)OCCO2,-31.13
5,CCn1ccnc1CN1CCCN(C(=O)Cc2ccc(F)cc2)CC1,115.9
6,COC(=O)c1ccc(C2SCC(=O)Nc3c2cnn3C(C)(C)C)cc1 (configuration not stated),111.9
7,COc1ccc(C(=O)C2CCCN(Cc3ccncc3)C2)c(OC)c1 (configuration not stated),-2.027
8,O=C1[C@H]2CN(Cc3ccoc3)C[C@@H]2CCN1Cc1cccnc1,-2.353
9,O=C(O)C(F)(F)F.O=C(O)C(F)(F)F.c1ccc(OCC2C[C@@H]3[C@@H](C2)OCCN3CC2CCOCC2)nc1 (some centres not stated),96.17
10,Cc1cc(C)nc(C2CCCNC2)n1.Cl.Cl (configuration not stated),131.4
11,O=C(CC(F)(F)F)N1C[C@H]2CCN[C@H]2C1,92.17
12,O=C(C[C@@H]1COC[C@H]2CN(Cc3cccnc3)C[C@@H]12)N1CCCC1.O=C(O)C(F)(F)F.O=C(O)C(F)(F)F,109.1
13,Cc1ccc(CN2CCC3(CC2)C(=O)N(C)c2ccccc23)s1.O=C(O)C(F)(F)F,-4.693
14,Cc1ncc2c(c1CNC(=O)C1(C)CCCCO1)CCNC2 (configuration not stated),13.24
15,Cc1ccc(NC(=O)CNC(C)Cc2ccsc2)cc1F (configuration not stated),8.644
16,CNCc1cn(C[C@H]2C[C@@H]3CCN2C[C@@H]3C(=O)NC2CCCCC2)nn1,-0.1027
17,Fc1cccnc1O[C@@H]1CC[C@H]2[C@H]1OCCN2Cc1nccs1.O=C(O)C(F)(F)F.O=C(O)C(F)(F)F,0.8031
18,Cc1cccc(CN2C[C@@H]3OCCN(c4cnccn4)[C@@H]3C2)n1.O=C(O)C(F)(F)F,-8.161
19,CCS(=O)(=O)NC[C@]12COC[C@H]1CN(Cc1ccccn1)C2.O=C(O)C(F)(F)F.O=C(O)C(F)(F)F,3.316
